Source: PubChem BioAssay AID571 (The Scripps Research Institute Molecular Screening Center, 2007)
Among all 65,000 compounds or so, about 640 (0.98%) were called active.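 How the source made its calls: active means inhibition above a set limit, the mean inhibition across every tested compound plus 3 SD (cut at about 29% in these data); inactive means the rest.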 Shown is part of a subset that was picked to be rich in actives.

molecular target: 5-hydroxytryptamine receptor 1E (Homo sapiens) (UniProt P28566); test: 5-HT1E receptor antagonists, primary screen, cell-based, HTS (AID 571); conditions: CHO 5-HT1E Ga15 NFAT-bla reporter, FRET, antagonist; at 6 µM; active compounds read high;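 further: signal is the 460 over 535 nm emission ratio of beta-lactamase substrate; 0% = agonist plus DMSO wells and 100% = wells without agonist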
Sequence (P28566 whole entry, looked up): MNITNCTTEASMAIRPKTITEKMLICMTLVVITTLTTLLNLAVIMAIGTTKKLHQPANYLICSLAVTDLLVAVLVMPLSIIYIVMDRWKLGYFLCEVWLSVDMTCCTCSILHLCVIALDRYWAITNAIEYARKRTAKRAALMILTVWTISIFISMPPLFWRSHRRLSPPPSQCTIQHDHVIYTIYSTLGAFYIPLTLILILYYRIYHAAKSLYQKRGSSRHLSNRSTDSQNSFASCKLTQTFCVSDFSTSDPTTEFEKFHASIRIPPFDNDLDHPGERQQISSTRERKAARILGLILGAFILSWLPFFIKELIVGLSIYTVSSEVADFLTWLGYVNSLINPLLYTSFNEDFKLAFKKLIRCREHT

inhibition, active:
COc1ccc(-c2cc(C(F)(F)F)nc(S(C)(=O)=O)n2)cc1OC 70.8%, CC[C@H]1CN2CCc3cc(OC)c(OC)cc3[C@@H]2C[C@@H]1C[C@H]1NCCc2cc(OC)c(OC)cc21 92.4%, CCCCC(=O)Nc1ccc2c(c1)C(=O)NC2=O 44%, Cn1nc(-c2ccc(N3CCOCC3)c(NC(=O)c3ccccc3)c2)c2ccccc2c1=O 29.7%, COc1ccccc1-n1nnnc1S(=O)(=O)Cc1ccc(Cl)cc1 29.9%, COc1ccc(Nc2cc(C)nc(-n3nc(C)cc3C)n2)cc1 49%

inhibition, inactive:
CCCCOc1ccc(C(C)(O)CCN2CCOCC2)cc1 (centres undefined) 2.45%, COc1ccc(-c2nnco2)cc1OC 3.01%, O=c1c2ccccc2nc(CSc2nnnn2-c2ccccc2)n1-c1ccccc1 -9.14%, CCN1CCCC1CNc1ncnc2c1[nH]c1ccc(F)cc12 (centres undefined) -8.46%, CCOc1ccccc1C1CC(c2ccc(Cl)cc2)Nc2nc(N)nn21 (centres undefined) 4.62%, CCCCNC(=O)CSc1nccn1Cc1ccccc1 3.33%, CSc1sc(C)cc1C1C(C#N)=C(N)N(c2cccnc2)C2=C1C(=O)CCC2 (centres undefined) 24.6%, O=S(=O)(NCc1ccccn1)c1ccc(F)cc1 0.49%, Nc1ccc(SCCN2C(=O)c3ccccc3C2=O)cc1 -1.04%, c1ccc(-c2oc3ncnc(N4CCOCC4)c3c2-c2ccccc2)cc1 -16.4%, Cc1cc(Nc2cccc(F)c2)n2ncnc2n1 -1.52%, C/C(CC(O)(/C=N/O)c1ccccc1)=N\O (centres undefined) 1.85%, CCC(=O)Nc1ccc(C(=O)CSc2nnc(CNc3ccc(Cl)cc3)o2)cc1OC 1.52%, CC1CC(C)CN(CC(=O)Nc2ccc(S(N)(=O)=O)cc2)C1 (centres undefined) -5.33%, Cc1ccc(-n2ncc3c(N4CCN(c5ccc(F)cc5)CC4)ncnc32)c(C)c1 5.14%, O=C(CN1CCN(S(=O)(=O)c2ccc(F)cc2)CC1)Nc1ccccc1F 2.85%, COc1ccc(C(=O)NCCc2ccc(S(N)(=O)=O)cc2)cc1OC 12.5%, CC(NC(=O)c1ccco1)C(=O)Nc1nc(-c2ccccn2)cs1 (centres undefined) -4.44%, OCc1n[nH]c(CO)n1 6.12%, CCCc1nc2ccccc2c(C(=O)OCc2nnc(-c3cc(OC)c(OC)c(OC)c3)o2)c1CC 23%, CCn1c(Cc2ccccc2)nnc1SCC(=O)Nc1ccccc1 -6.68%, O=C(CN1CCN(S(=O)(=O)/C=C/c2ccccc2)CC1)NC(=O)NCc1ccco1 4.51%, CCC(C)(C)n1nnnc1C(c1cccs1)N1CCN(c2nc3ccccc3s2)CC1 (centres undefined) 3.71%, CC1CCCC(NC(=O)CSc2nccn2C)C1C (centres undefined) 2.04%, COc1ccc(NC2CC(=O)N(C)C2=O)cc1 (centres undefined) -0.34%, Cc1cc(C(=O)OCC(=O)c2c(N)n(C)c(=O)n(C)c2=O)c(C)o1 -2.61%, C=CCSc1nnc(Cn2c(=O)sc3ccccc32)n1C 1.57%, Cc1nnc(SCc2cc(=O)[nH]c(N3CCN(Cc4ccccc4)CC3)n2)s1 -7.09%, Cc1ccccc1-n1c(SCC(=O)NCc2cccs2)nnc1-c1ccncc1 -6.81%, COCCOC(=O)C1=C(C)NC(=O)CC1c1cc2c(cc1Br)OCO2 (centres undefined) -1.17%, CCSC(C)CC1C/C(=N/O)c2c(C)noc2C1 (centres undefined) 21.4%, O=C(Cn1c(=S)nc2ccccn21)N1CCc2ccccc2C1 -1.67%, COc1cccc(-c2nc(S(=O)(=O)c3ccccc3)c(N3CCOCC3)o2)c1 19.7%
